Data on 21 compounds can be found in PubChem BioAssay (NCATS).

Assay [1] deals with Cellular tumor antigen p53 (Homo sapiens) (UniProt P04637). Nature of the assay: Primary qHTS for small molecule compounds that upregulate eGFP-tagged delta133p53alpha (in N-terminal) cells. (AID 2060322). Also: nearly all actives have a fitted effect of over 75% in size. Also: potency is read from the fitted curve at half-maximal effect.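 As to activation: cells pre-induced with doxycycline then dosed without doxycycline; series mostly up to about 56 µM; 0% = DMSO vehicle and 100% = reference activator.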 The following applies: NCI-H358 eGFP-delta133p53alpha fluorescence, 24 h; activation: stronger effect = higher value. Summed up: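 NCI-H358 cells pre-induced 24 h with 10 ng/ml doxycycline for eGFP-delta133p53alpha, plated dox-free and exposed 24 h at 37C to titrated compounds. Fixed, Hoechst-stained; gated GFP peak intensity by laser scanning cytometry, normalized to DMSO (0%) and 57.5 uM 5-azacytidine (100%).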
On the technique in general: qHTS replaces the single test concentration by a dilution series.

In assay [2] the target is Aldehyde dehydrogenase, mitochondrial (Homo sapiens) (UniProt P05091). Kind of assay: qHTS for Inhibitors of the Aldehyde Dehydrogenase Family (ALDH2) Primary screen (AID 2061308).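 Also: plate controls were vehicle for no effect and reference inhibitor for full effect; nearly all actives have a fitted effect of over 55% in size.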
For assay [3], the target named is Retinaldehyde dehydrogenase 3 (Homo sapiens) (UniProt P47895). Kind of assay: qHTS for Inhibitors of the Aldehyde Dehydrogenase Family (ALDH1A3) Primary screen (AID 2061315). Also: potency is read from the fitted curve at half-maximal effect.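 As to activity change, negative = inhibition: plate controls were DMSO vehicle for no effect and reference inhibitor for full effect.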

Records with an inconclusive call do not appear. Unmarked numbers belong to inactive results. Calls of active or inactive are those of the source. Calls follow the shape of the dose curve; as a rule, active = well fitted curve in the direction sought with a large enough effect; inconclusive = small, poorly fitted or top-dose-only effect, or another doubt; inactive = no such curve, though single readings can be large; an effect the other way counts as inactive or inconclusive.

Cellular tumor antigen p53 (Homo sapiens), sequence (P04637 whole entry, looked up): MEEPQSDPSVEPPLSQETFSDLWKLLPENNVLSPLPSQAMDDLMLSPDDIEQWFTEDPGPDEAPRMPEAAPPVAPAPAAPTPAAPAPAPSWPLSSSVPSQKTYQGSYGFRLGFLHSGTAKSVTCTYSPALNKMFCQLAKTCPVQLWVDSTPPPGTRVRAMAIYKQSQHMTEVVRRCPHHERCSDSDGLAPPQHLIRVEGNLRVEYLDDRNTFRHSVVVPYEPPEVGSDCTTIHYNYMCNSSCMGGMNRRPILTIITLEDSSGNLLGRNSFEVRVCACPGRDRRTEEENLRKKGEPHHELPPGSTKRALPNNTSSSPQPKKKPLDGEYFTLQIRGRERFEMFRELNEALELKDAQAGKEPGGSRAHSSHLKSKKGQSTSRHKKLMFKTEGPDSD

In the case of `CC1=C2C=C(CO)C(CO)CCC2(C)CCC1=O` (stereo not drawn), in assay [1], the activation is 3.82%. Moreover, the Potency result in assay [2] and in assay [3] was “inactive” throughout.

As to `O=C(Nc1ccc(N(Cc2ccsc2)C(=O)Cn2nnc3ccccc32)cc1)C1CC1`, in assay [1], the activation is 11.6%. Also, the Potency entry in assay [2] and in assay [3] was “inactive” in each case.

On to `CC(C)=CC[C@H]1O[C@]2(O)C([C@H]3CCC4[C@@]5(C)CC[C@H](O[C@@H]6O[C@H](CO)[C@H](O)[C@H](O[C@@H]7O[C@H](CO)[C@@H](O)[C@H](O)[C@H]7O)[C@H]6O[C@@H]6O[C@@H](C)[C@H](O)[C@@H](O)[C@H]6O)C(C)(C)C5CC[C@@]4(C)[C@]3(C)[C@H]2O)[C@@]1(C)O` (stereo partly drawn), for which, in assay [1], the activation is 17.6%. The Potency result in assay [2] and in assay [3] was “inactive” in each case.

Consider `CC(=O)N[C@H]1[C@H](O[C@H]2CC[C@@]3(C)C(CC[C@]4(C)C3CC=C3C5CC(C)(C)CC[C@]5(C(=O)O)[C@H](O)C[C@]34C)C2(C)C)O[C@H](CO[C@@H]2OC[C@H](O)[C@H](O)[C@H]2O[C@@H]2OC[C@@H](O)[C@H](O)[C@H]2O)[C@@H](O)[C@@H]1O` (stereo partly drawn), for which the activation in assay [1] is -19.1%. For the same compound, the Potency result in assay [2] and in assay [3] was “inactive” in each case.

As to `COC(=O)C1C(O)CCC2CN3CCc4c([nH]c5ccccc45)C3CC21` (stereo not drawn), in assay [1], the activation was 23.2%. The Potency entry in assay [2] and in assay [3] was “inactive” each time.

As to `COc1cc2c(cc1O)CC[C@H]1[C@@H]2CC[C@]2(C)[C@H](O)CC[C@@H]12`, the Potency in assay [1] is 1.51 µM (active); in assay [3] it was 17.8 µM (active). In addition, in assay [2], the Potency entry was “inactive”.

For the compound `C[C@H](NC(c1cccc2[nH]c(=O)c(=O)[nH]c12)P(=O)(O)O)c1ccc(Br)cc1` (stereo partly drawn), the activation in assay [1] was -12.3%. The Potency result in assay [2] and in assay [3] was “inactive” in each case.

Take `CC(C(=O)Nc1cc(C#N)ccc1CCCC(=O)O)c1ccc(F)c2ccccc12` (stereo not drawn): the activation in assay [1] was 17.9%. The Potency entry in assay [2] and in assay [3] was “inactive” in each case.

In the case of `C[C@@H]1CCCN1CCc1cc2cc(-c3ccc(C#N)cc3)ccc2o1`, the activation in assay [1] was -11.5%. Besides, the Potency result in assay [2] and in assay [3] was “inactive” each time.

As for `C/C=C(\C)C(=O)OC[C@H]1O[C@@H](O[C@H]2[C@@H](O[C@H]3O[C@H](COC(=O)/C(C)=C/C)[C@@H](O)[C@H](O)[C@H]3O[C@@H]3O[C@H](COC(=O)/C(C)=C/C)[C@@H](O)[C@H](OC(=O)/C(C)=C/C)[C@H]3O)O[C@H](COC(=O)/C(C)=C/C)[C@@H](O)[C@@H]2O)[C@H](O)[C@@H](O)[C@@H]1O`, in assay [1], the activation is -15.3%. The Potency entry in assay [2] and in assay [3] was “inactive” throughout.

In the case of `C=C1C(=O)O[C@@H]2C3=C(C)CCC[C@]3(C)CC[C@@]12O`, the Potency in assay [1] was 16.9 µM (active). In addition, the Potency result in assay [2] and in assay [3] was “inactive” in each case.

`CC(C)CC(=O)OC[C@H]1O[C@@](COC(=O)CC(C)C)(O[C@H]2O[C@H](CO)[C@@H](O)[C@H](O)[C@H]2OC(=O)CC(C)C)[C@@H](OC(=O)CC(C)C)[C@@H]1O`: in assay [1], the activation is -7.14%. For the same compound, the Potency result in assay [2] and in assay [3] was “inactive” each time.

For `C=C1C[C@]23C[C@H]1[C@@H](O)C[C@H]2[C@@]12C=C[C@H](O)[C@@](C)(C(=O)O1)[C@H]2[C@@H]3C(=O)O`, the activation in assay [1] was -13%. Also, the Potency entry in assay [2] and in assay [3] was “inactive” throughout.

Take `CC[C@H](C)[C@H](NC(=O)[C@H](Cc1ccc(O)cc1)NC(=O)[C@@H](N)C(C)C)C(=O)N[C@@H](Cc1cnc[nH]1)C(=O)N1CCC[C@H]1C(=O)N[C@@H](Cc1ccccc1)C(=O)O`: the activation in assay [1] is 0.333%. The activity change, negative = inhibition in assay [2] is 0.0903% [at 5.59 µM]; in assay [3], 1.7% [at 5.59 µM].

On to `C=C1C(=O)O[C@@H]2/C=C(\C)C(=O)/C=C/[C@](C)(O)C[C@@H](OC(=O)C(C)C)[C@@H]12`, for which, in assay [1], the Potency is 2.95 µM (active). Further, the Potency result in assay [2] and in assay [3] was “inactive” throughout.

For the compound `C/C=C(\C)C(=O)O[C@H]1[C@@H](O[C@]2(COC(=O)CC(C)C)O[C@H](COC(=O)C(C)C)[C@@H](OC(C)=O)[C@@H]2O)O[C@H](COC(C)=O)[C@@H](O)[C@@H]1O`, in assay [1], the activation is 10.7%. Further, the Potency entry in assay [2] and in assay [3] was “inactive” throughout.

In the case of `COc1cc(CCc2ccccc2)c(C(=O)O)c2c1CC(C(C)(C)O)O2` (stereo not drawn), the activation in assay [1] was -13%. Moreover, the Potency entry in assay [2] and in assay [3] was “inactive” throughout.

Consider `CC(=O)O[C@@H](CO[C@@H]1O[C@H](CO)[C@H](O)[C@H](O)[C@H]1O)[C@]1(C)C=C2CC[C@@H]3C(C)(C)[C@@H](O)CC[C@@]3(C)[C@@H]2CC1`, for which the activation in assay [1] was 18.3%. In addition, the Potency entry in assay [2] and in assay [3] was “inactive” each time.

In the case of `Cc1sc(C)c(C(=O)NC2(c3ccc(C(=O)O)cc3)CC2)c1Cc1ccc(C(F)(F)F)cc1`, in assay [1], the activation is -4.77%. Also, the Potency entry in assay [2] and in assay [3] was “inactive” each time.

`O=C(O)c1cccc(C(=O)CCC2OC(n3cnc4c(=O)[nH]cnc43)C(O)C2O)c1` (stereo not drawn): in assay [1], the activation is 15.3%. For the same compound, the Potency entry in assay [2] and in assay [3] was “inactive” each time.

On to `CC(=O)C=C=C1C(C)(C)CC(O[C@@H]2O[C@H](CO)[C@@H](O)[C@H](O)[C@H]2O)CC1(C)O` (stereo partly drawn), for which the activation in assay [1] is -1.79%. The Potency entry in assay [2] and in assay [3] was “inactive” each time.
